Screening results as filed in PubChem BioAssay.
In the library only some 1.8% were active in any assay of this set; here they are far more common.
LYPLA2 counter – counter-screen for PME1 inhibitors: inhibitors of human LYPLA2. 320,000 compounds, 0.38% hits. inhibition, % at 5.9 µM. recombinant LYPLA2, FP-Rh probe fluorescence polarization. O95372;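 active = inhibition above the screen-wide mean plus 3 SD, limit set per campaign, cut at about 26% in these data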;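 note: 0% = LYPLA2 with DMSO and 100% = wells lacking LYPLA2 enzyme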
PME-1 inh – blocks human protein phosphatase methylesterase 1; inhibition, % at 5.9 µM; Q9Y570; recombinant PME-1, FP-Rh probe fluorescence polarization; AID 2130; 320,000 compounds, 0.53% hits;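 active = inhibition above the campaign mean of all compounds plus 3 SD, cut at about 26% in these data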;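 note: competitive labeling of PME-1 active site by serine hydrolase directed probe; 0% = PME-1 with DMSO and 100% = wells lacking PME-1 enzyme; inhibitors block probe labeling so polarization falls and inhibition rises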
Fam108B counter – Fam108B inhibition, counter-screen for RBBP9 inhibitors. 300,000 compounds, 0.33% hits. inhibition, % at 9.51 µM. recombinant Fam108B, FP-Rh probe fluorescence polarization;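 active = inhibition above the screen mean inhibition plus 3 SD, computed separately per campaign, cut at about 18% in these data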;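 note: inhibitors lower polarization as less probe binds the enzyme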
GSTO1 inh – blocks human GSTO1 in RBBP9 counter-screen; inhibition, % at 5.96 µM; 300,000 compounds, 1.1% hits; recombinant GSTO1, activity-based probe fluorescence polarization; AID 1974;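 active = inhibition above the campaign mean inhibition plus 3 SD, cut at about 35% in these data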;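 note: 0% = GSTO1-1 with DMSO and 100% = wells lacking GSTO1-1 enzyme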
LYPLA1 inh – blocks human lysophospholipase 1, a PME1 counter-screen. O75608. recombinant LYPLA1, FP-Rh probe fluorescence polarization. inhibition, % at 5.9 µM. 320,000 compounds, 0.16% hits;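 active = inhibition above the mean of all tested compounds plus 3 SD, set per campaign, cut at about 14% in these data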;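 note: inhibitors block serine hydrolase probe labeling of LYPLA1 so polarization falls; 0% = enzyme with DMSO and 100% = wells lacking LYPLA1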
PAD4 inh – inhibitors of human PAD4; 330,000 compounds, 0.41% hits; recombinant PAD4, RCA probe fluorescence polarization; Q9UM07; inhibition, % at 6.36 µM;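 active = percent inhibition above a cutoff equal to the mean of all tested compounds plus 3 SD, cut at about 15% in these data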;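 note: 0% = PAD4 with RCA probe and DMSO and 100% = probe without PAD4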
Target sequence (Q9UM07 whole entry, looked up): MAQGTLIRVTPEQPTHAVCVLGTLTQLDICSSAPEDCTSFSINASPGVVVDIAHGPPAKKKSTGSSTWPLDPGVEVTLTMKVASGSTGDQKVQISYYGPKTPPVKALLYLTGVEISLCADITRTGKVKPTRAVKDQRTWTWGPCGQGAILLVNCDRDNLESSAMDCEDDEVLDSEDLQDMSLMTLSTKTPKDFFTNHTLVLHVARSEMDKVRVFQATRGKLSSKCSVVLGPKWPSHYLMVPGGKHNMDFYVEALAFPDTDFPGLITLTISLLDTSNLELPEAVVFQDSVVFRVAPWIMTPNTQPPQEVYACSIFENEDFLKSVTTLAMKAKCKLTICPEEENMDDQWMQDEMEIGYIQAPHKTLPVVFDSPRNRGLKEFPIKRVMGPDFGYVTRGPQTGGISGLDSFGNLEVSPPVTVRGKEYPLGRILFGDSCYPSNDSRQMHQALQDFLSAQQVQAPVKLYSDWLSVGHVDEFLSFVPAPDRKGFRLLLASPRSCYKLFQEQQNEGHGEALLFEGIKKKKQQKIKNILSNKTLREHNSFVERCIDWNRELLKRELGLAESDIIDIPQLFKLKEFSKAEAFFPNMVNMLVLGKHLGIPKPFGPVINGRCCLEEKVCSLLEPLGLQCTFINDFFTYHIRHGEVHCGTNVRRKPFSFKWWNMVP
LYPLA1 conf – LYPLA1 (human) inhibition, confirmation counter-screen; shares compounds with LYPLA1 inh; recombinant LYPLA1, FP-Rh probe fluorescence polarization; inhibition, % at 5.9 µM; 480 compounds, 69% hits; AID 2233;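 active = mean inhibition across replicates above the hit cutoff set in the primary screen, cut at about 15% in these data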;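 note: loss of FP-Rh probe labeling of LYPLA1 seen as lower polarization; 0% = LYPLA1 with DMSO and 100% = wells lacking LYPLA1 enzyme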
LYPLA2 conf – LYPLA2 (human) inhibition, confirmation counter-screen | inhibition, % at 5.9 µM | AID 2232 | recombinant LYPLA2, FP-Rh probe fluorescence polarization | shares compounds with LYPLA2 counter | 1,100 compounds, 72% hits;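 active = mean inhibition across replicates above the hit cutoff set in the primary screen, cut at about 26% in these data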;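 note: blocked labeling of the enzyme by serine hydrolase FP-Rh probe lowers polarization; 0% = enzyme with DMSO and 100% = wells lacking LYPLA2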
LYPLA2 ABPP – inhibitors of human LYPLA2 | 150 compounds, 30% hits | AID 652029 | shares compounds with LYPLA2 counter | inhibition, % at 20 µM | rhLYPLA2 in mouse brain proteome, gel ABPP FP-Rh;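 active = inhibition of LYPLA2 enzyme probe labeling above about 50%, limit read from the data; inactive = inhibition below that limit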;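 note: loss of FP-Rh probe labeling of the LYPLA2 gel band measured as band density; 0% = DMSO only control band and 100% = blank gel background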
PAD4 confirm – confirmation of human PAD4 inhibitors; 1,200 compounds, 28% hits; shares compounds with PAD4 inh; inhibition, % at 6.36 µM; recombinant PAD4, RCA probe fluorescence polarization; AID 488796;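 active = mean inhibition across replicates above the hit cutoff set by the earlier primary screen, cut at about 15% in these data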;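 note: inhibitors block active-site labeling by the probe so polarization falls; 0% = PAD4 with probe and DMSO and 100% = probe without PAD4 enzyme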
* marks the source's active call; other numbers are inactive results; · = no result shown.

SMILES | LYPLA2 counter | PME-1 inh | Fam108B counter | GSTO1 inh | LYPLA1 inh | PAD4 inh | LYPLA1 conf | LYPLA2 conf | others
COc1cccc(CC(=O)OC(C)C(=O)Nc2ccc(Cl)cn2)c1 (centres undefined) | 1 | -2 | 0 | 0 | 0 | 1 | · | ·
COCCNC(=O)c1cc(S(=O)(=O)N(C)c2ccccc2OC)ccc1C | 6 | 1 | 4 | -2 | 2 | 2 | · | ·
COc1cccc(-c2nc(CC(=O)O)cs2)c1OC | 5 | -1 | -2 | 8 | 3 | -4 | · | ·
CCS(=O)(=O)CCSc1nc2ccccc2o1 | 10 | -1 | 3 | 12 | 3 | 0 | · | ·
CN(c1ccccc1)S(=O)(=O)c1ccc2c(c1)OCCO2 | · | · | · | · | · | -3 | · | ·
COC(=O)c1cc(NC(=O)CSC2=NCCS2)cc(C(=O)OC)c1 | 6 | -4 | -1 | -3 | -2 | 18* | · | · | PAD4 confirm=15*
CCCCN(C)C1=CC2=CC(=C(C#N)C#N)CCC2CC1 (centres undefined) | 12 | 42* | 6 | 2 | 32* | 46* | 8 | · | PAD4 confirm=21*
Cc1ccc(N(CC(=O)Nc2ccc(C)cn2)S(=O)(=O)c2c(C)nn(C)c2C)cc1 | 16 | 6 | 16 | 36* | 16* | 49* | 2 | · | PAD4 confirm=-6
Cc1ccc(CN(Cc2ccccc2)C(=S)NCC(=O)NCc2cccnc2)o1 | 0 | -3 | 3 | 2 | 2 | -7 | · | ·
CC1CCC/C(=C\Nc2ccc(O)cc2)C1=O (centres undefined) | 12 | 4 | -1 | 37* | 4 | 28* | · | · | PAD4 confirm=9
CCN(CC)S(=O)(=O)c1cccc(NC(=O)COC(=O)C2CC3C=CC2C3)c1 (centres undefined) | 13 | 1 | 11 | 2 | 30* | 4 | 28* | ·
O=C(C1CCCN(c2ncnc3c2nc2n3CCCCC2)C1)N1CCN(c2ccc(Cl)cc2)CC1 (centres undefined) | 5 | 7 | 3 | 1 | 4 | -2 | · | ·
COc1ccc(S(=O)(=O)N(C)CC(=O)N2CCN(c3ccc(F)cc3)CC2)cc1OC | 37* | 3 | -2 | -1 | 22* | -3 | 21* | 33*
Cc1ccccc1OCC(=O)OCC(=O)Nc1cc(S(=O)(=O)N2CCCCC2)ccc1Cl | -8 | 8 | -11 | 11 | -1 | 0 | · | ·
COc1ccc(OC)c(S(=O)(=O)Oc2ccc(N)c3ccccc23)c1 | -6 | 8 | 3 | 35* | -5 | 21* | · | · | PAD4 confirm=-10
CCCCCOc1ccc(C(=O)CCC(=O)NC(C)c2ccc(S(N)(=O)=O)cc2)cc1 (centres undefined) | · | · | · | · | · | 1 | · | ·
COc1ccccc1NC(=O)Cn1nnc(-c2ccccc2NC(=O)c2cnccn2)n1 | 0 | 5 | -2 | -2 | 0 | 4 | · | ·
O=C(COC(=O)c1ccc([N+](=O)[O-])cc1)Nc1ccccc1C(=O)NC1CC1 | · | · | · | · | · | 1 | · | ·
O=C(Nc1ccc(-c2csc(Nc3ccccc3)n2)cc1)c1cccc(C(F)(F)F)c1 | -8 | 8 | 4 | -8 | -17 | -1 | · | ·
CN1CC=C2C(C#N)=C(N)C(C#N)(C#N)[C@H](c3ccoc3)[C@H]2C1 | 14 | 14 | 9 | 41* | 14* | 22* | 0 | · | PAD4 confirm=-2
COc1ccc(C(C(=O)NC(C)(C)C)N(C(=O)CCC(=O)Nc2cc(C)on2)c2ccccc2F)cc1 (centres undefined) | 2 | 2 | 0 | 3 | 15* | 2 | 1 | ·
COc1cccc2c(=O)c(C/C=C(/C)Cl)c(C)[nH]c12 | -3 | -1 | -1 | -4 | 1 | 3 | · | ·
CC/C(C)=N/Nc1cccc([N+](=O)[O-])c1 | -1 | 3 | -3 | 5 | 0 | 5 | · | ·
CCCC(=O)NCCc1nc2cc([N+](=O)[O-])ccc2n1C | 1 | 2 | 0 | -1 | 3 | -1 | · | ·
COc1ccc(OCC(O)CN2CCC(CN3C(=O)c4cccc5cccc(c45)C3=O)CC2)cc1 (centres undefined) | 69* | -3 | -3 | 25 | 20* | 1 | 23* | 69*
SMILES | LYPLA2 counter | PME-1 inh | Fam108B counter | GSTO1 inh | LYPLA1 inh | PAD4 inh | LYPLA1 conf | LYPLA2 conf | others
Cc1ccc(-c2ccccc2NC(=O)CS(=O)CC(=O)Nc2ccc(C)c(Cl)c2)o1 (centres undefined) | 59* | 45* | 0 | 28 | 46* | 113* | 3 | 9 | PAD4 confirm=2
Nc1ccc(N2CCOCC2)c2nonc12 | 70* | 25 | 9 | 86* | 70* | 81* | 1 | · | PAD4 confirm=-8
COc1ccc(-c2ccc(=O)n(Cc3ccccc3)n2)cc1 | 1 | 2 | 0 | 6 | 0 | -2 | · | ·
CC(=O)N1C(=O)c2cccc3cccc(c23)C(=O)N1C(C)=O | 2 | 8 | 2 | 2 | 1 | 2 | · | ·
Cc1ccc(-c2noc(C3CCCN(C(=O)c4ccc(C(C)(C)C)cc4)C3)n2)o1 (centres undefined) | 36* | -2 | -1 | 2 | 20* | 1 | 23* | 37*
O=C(CN1C(=O)COc2ccc(S(=O)(=O)N3CCOCC3)cc21)Nc1cccc(Cl)c1 | 33* | -2 | 2 | 0 | -7 | 0 | · | 46*
O=C(COc1ccc(Br)cc1)Nc1ccc(Cc2ccncc2)cc1 | 30* | -17 | -1 | -6 | 23* | 1 | 25* | 22
CC1(OC(=O)c2ccco2)C(=O)C=C2C=C(C3CC3)OC=C2C1=O (centres undefined) | 23 | 20 | 14 | 30 | 21* | 20* | 15* | · | PAD4 confirm=11
COc1ccc(C(CNC(=O)c2cccc(S(=O)(=O)N(C)c3ccccc3)c2)N2CCCC2)cc1 (centres undefined) | 2 | -1 | · | · | 0 | -3 | · | ·
CC(=O)Nc1ccc(Nc2c3c4c(cccc4n(C)c2=O)C(=O)c2ccccc2-3)cc1 | 29* | 33* | 15 | 9 | 21* | 19* | 12 | 12 | PAD4 confirm=23*
CCN(CC)c1cccc(OC2=NS(=O)(=O)c3ccccc32)c1 | 16 | 11 | 6 | 17 | 15* | 65* | 0 | · | PAD4 confirm=-4
CCCCN(C(=O)c1cccc(S(=O)(=O)N(C)c2ccc(C)cc2)c1)c1c(N)n(CCCC)c(=O)[nH]c1=O | -3 | -3 | 1 | 8 | 0 | -1 | · | ·
O=[N+]([O-])c1ccc(CSc2ccc(S(=O)(=O)N3CCCCC3)cn2)cc1 | · | · | · | · | · | -6 | · | ·
